Screens (PubChem BioAssay)
Nrf2 inh: Nrf2 pathway inhibition | A549 ARE-Fluc reporter, luciferase luminescence, 18-24 h | Potency, µM (series often up to 46 µM), most hits filed as inhibitors | 2.1% of 360,000 active | AID 504444; further: nearly all actives have a fitted effect of over 60% in size
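A549 ARE_Fluc cells, 5000/well, 5% FBS OPTI-MEM; compounds in dose-response, 18-24 h at 37 °C/5% CO2; CellTiter-Fluor viability read (Ex 405/Em 525), then BugLite luciferase luminescence = Nrf2 activity.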
A549 viability: counter-screen for Nrf2 inhibitors: cytotoxicity in A549 cells. A549 ARE-Fluc cells, CellTiter-Fluor viability, 18-24 h. Potency, µM (titrated, usually from 46 µM), usual class: inhibitors. 0.16% of 390,000 active. AID 504648
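Cytotoxicity counterscreen: CellTiter-Fluor fluorescence was measured in A549 ARE_Fluc cells after 18-24 h of compound exposure in a concentration series. The subsequent BugLite luminescent read reports ARE-luciferase activity.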
Nrf2 ARE act: Nrf2 pathway activation. Potency, µM (titrated, usually from 46.1 µM), most hits filed as activators. AID 624171. 0.31% of 410,000 active. AREc32 ARE-luciferase reporter (MCF7-derived line), luminescence, 24 h; further: nearly all actives have a fitted effect of over 65% in size
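Steps: seed AREc32_Fluc cells (1000/well, 5% FBS OPTI-MEM); incubate overnight at 37 deg C; add 23 nL compound; incubate 24 hr; add Steady-Glo; hold 30 min RT; read luminescence.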
Pin1 inh: blocks the human prolyl isomerase Pin1; Q13526; Pin1 FP peptide displacement, HiFluor488, 10 min; Potency, µM (doses to about 115 µM), hits mostly inhibitors; 0.009% of 390,000 active; active means well fitted inhibition curve with a large enough effect in the polarisation, with a control signal flat, not every such curve was filed as active; inconclusive means small, poorly fitted or top-dose-only effect, or effect the other way, or a change in a side signal; inactive means no such curve, though single readings can be large or run the other way; the % refers to the polarisation
Target sequence (Q13526 whole entry, looked up): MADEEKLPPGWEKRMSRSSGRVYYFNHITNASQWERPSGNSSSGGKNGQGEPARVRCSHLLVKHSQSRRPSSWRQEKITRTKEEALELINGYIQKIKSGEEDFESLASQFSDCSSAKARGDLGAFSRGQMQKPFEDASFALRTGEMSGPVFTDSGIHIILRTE
Each line names hits and unclear results; the compound was inactive in the other large screens. Hits are enriched below; roughly 2.2% of the tested compounds scored in any of these assays. Unless noted, the call rests on the fitted dose curve; in most records, active means well fitted curve in the direction sought with a large enough effect; inconclusive means small, poorly fitted or top-dose-only effect, or another doubt; inactive means no such curve, though single readings can be large; an effect the other way counts as inactive or inconclusive.

CN(C)S(=O)(=O)c1cccc(NC(=O)CSc2nc3ccccc3[nH]2)c1	Nrf2 inh 21µM
Clc1cccc(N2CCN(c3nc4ccccc4c4nc(-c5ccccc5)nn34)CC2)c1	none
COc1ccc(NC(=O)CN(Cc2ccccc2)Cc2ccccc2)cc1S(N)(=O)=O	A549 viability inconclusive
CCCOc1ccc(C(=O)Nc2ccc(S(=O)(=O)NC3=NCCCCC3)cc2)cc1	Nrf2 inh 18.4µM
Cc1[nH]c2ccccc2c1C(=O)COC(=O)C1CC(O)CN1S(=O)(=O)c1ccc(Cl)cc1 (stereo not given)	Pin1 inh inconclusive
Cn1nnnc1Sc1ncnc2scc(-c3ccccc3F)c12	Nrf2 inh inconclusive (no result: Nrf2 ARE act)
CC(=O)Nc1ccc(S(=O)(=O)N2CCN=C2SCc2ccc([N+](=O)[O-])cc2)cc1	Nrf2 inh 8.2µM
CCc1ccccc1N(CC)C(=O)Cn1nc(Cc2ccncc2)c2ccccc2c1=O	Nrf2 inh inconclusive
COc1cc(C(=O)Nc2ccc(-c3nc4cc(C)ccc4o3)c(O)c2)cc(OC)c1OC	Nrf2 inh 20.6µM
COc1ccc(C2CC(c3cccs3)=NN2C(=O)CSC2=NCCS2)cc1 (stereo not given)	Nrf2 inh 18µM
CC(=O)N1CCOc2ccc(S(=O)(=O)N3CCC(C(=O)Nc4ccc(C)c(C)c4)CC3)cc21	Nrf2 inh 16.4µM
Clc1nnc(NN=C2CCCC2)c2ccccc12	Nrf2 inh inconclusive, Nrf2 ARE act 10µM
CCCNC(=O)C1=CC(c2ccc3c(c2)OCO3)=NS(=O)(=O)N1C	none
Cc1ccc(C)c(N2CCN(CCCNC(=O)c3cnn(-c4cccc(Cl)c4)c3C3CCN(C(=O)OC(C)(C)C)CC3)CC2)c1	Nrf2 inh inconclusive, A549 viability inconclusive
CCCc1nc2c(=O)n(C)c(=O)nc-2n(C)n1	Nrf2 inh 23µM, A549 viability 6.5µM, Pin1 inh inconclusive
Cc1sc2ncnc(N3CCC(C(=O)Nc4cc(S(C)(=O)=O)ccc4Cl)CC3)c2c1C	Nrf2 inh 18.4µM
Cc1cc(-c2ccc(S(=O)(=O)Nc3ccccc3C)cc2)on1	Nrf2 inh inconclusive
COc1ccc(/C=N/NC(=O)c2ccco2)cc1Cn1nc(C)c([N+](=O)[O-])c1C	Nrf2 inh 16µM, A549 viability inconclusive
C(=C\c1nc(-c2ccncc2)no1)/c1ccccc1	Nrf2 inh inconclusive, Nrf2 ARE act inconclusive
COc1ccc(-n2ccn(CC(=O)NCCc3ccccc3)c(=O)c2=O)cc1OC	none
CC[n+]1c(/C=C/c2ccc(OC)c(OC)c2)ccc2ccccc21	Nrf2 inh inconclusive
Cc1cc(C)n2nc(SCC(=O)Nc3ccc(F)c(F)c3F)nc2n1	Nrf2 inh 15µM
CCn1c(N2CCN(S(=O)(=O)c3ccccc3C(F)(F)F)CC2)nc2ccccc21	Nrf2 inh 21µM
COc1ccc(CCNC(=S)NC(=O)c2ccc(Br)cc2)cc1OC	Nrf2 inh 14.6µM
COc1ccc(-c2cc(C(F)(F)F)nc(NCc3ccc(Cl)cc3)n2)cc1	Pin1 inh inconclusive
c1ccc(CNc2nc(-c3ccccn3)nc3ccccc23)cc1	Nrf2 inh 16µM
O=C(/C=C/Nc1ccc(F)c(Cl)c1)c1ccccc1	Nrf2 inh inconclusive, Nrf2 ARE act 11.2µM
CCc1nnc(NS(=O)(=O)c2ccc(Nc3ccc([N+](=O)[O-])c4nonc34)cc2)s1	A549 viability 23µM, Pin1 inh inconclusive
CC12CCC=CC1C(c1cccc([N+](=O)[O-])c1)N(Cc1ccccc1)C2=O (stereo not given)	Pin1 inh inconclusive (no result: Nrf2 ARE act)
CCCc1ccc(-c2cc(C(=O)N/N=C/c3ccc([N+](=O)[O-])o3)c3ccccc3n2)cc1	Nrf2 inh 10µM, Pin1 inh inconclusive
Cc1cc(N2CCN(S(=O)(=O)c3ccccc3)CC2)c2ccccc2n1	Nrf2 inh 20.6µM
Clc1cccc(Cl)c1/C=N\Nc1nccs1	Nrf2 ARE act 10µM
CC(C)(C)c1ccc(Cn2nnc3c(=O)[nH]c(C4CCCN(C(=O)c5cccs5)C4)nc32)cc1 (stereo not given)	Nrf2 inh 23µM
COc1cccc(-n2cc(CN(C)Cc3nc(Cc4cccc(F)c4)no3)cn2)c1	none
